Rows were chosen to be rich in hits. Some 2.8% of all compounds tested hit in one or more screens of this group.
POLI inh: qHTS for Inhibitors of Polymerase Iota; DNA polymerase iota (Homo sapiens), Q9UNA4; Pol iota fluorescent replication assay, 10 min; Potency, µM (series often up to 115 µM), for the others: top-dose activity, negative = inhibition, most hits filed as inhibitors; actives 1% (n = 390,000); AID 588590, 2011; further: potency means the concentration at half of the fitted maximal effect
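Pol iota at 10 nM preincubated 15 min with compounds at room temperature; reaction started with fluorescent substrate, 50 nM final. Fluorescence read kinetically at 0 and 10 min; buffer-only wells as negative control.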
Pol beta inh: qHTS Assay for Inhibitors of DNA Polymerase Beta; P06746; Pol beta primer extension/strand displacement, fluorescence kinetic; Potency, µM (titrated, usually from 114 µM), for inactives: top-dose activity change, negative = inhibition, most hits filed as inhibitors; actives 1.3% (n = 340,000); AID 485314, 2010; further: potency means the concentration at half of the fitted maximal effect; on the % scale 0 is the no-effect control and ±100 the full control effect
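10 nM enzyme + cpd, 15 min RT; start with substrate 50 nM final; read 0 min and after 10 min RT. Corrected, normalized data; 4-parameter Hill curve fit.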
PI4K2A block: qHTS for small molecular inhibitors of PI4K2A; activity change, negative = inhibition, % at 76.9 µM; actives 0.13% (n = 420,000); purified PI4K2A, ADP-Glo luminescence, 1 h; stronger effect = lower value; in the data active means activity change below about -50%; inconclusive means mostly about -30% to -49%;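 further: -100% = wells without enzyme as full effect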
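ADP-Glo luminescence measured ADP generated by PI4K2A enzyme (4 ug/mL before mixing) with 1.2 mM PI substrate (pre-mix) and 300 microM ATP (pre-mix). Tris pH7.5 buffer with MgCl2, Triton X-100; 1 h reaction at ambient temperature.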
Pol eta inh: qHTS for Inhibitors of Polymerase Eta | actives 1.2% (n = 390,000) | AID 588591, 2011 | recombinant Pol eta, fluorescent DNA replication assay | DNA polymerase eta (Homo sapiens), Q9Y253 | Potency, µM (doses to about 114 µM), without a hit: at the top dose activity change, negative = inhibition, most hits filed as inhibitors; further: potency means the concentration at half of the fitted maximal effect; on the % scale 0 is the no-effect control and ±100 the full control effect
Target sequence (Q9Y253 whole entry, looked up): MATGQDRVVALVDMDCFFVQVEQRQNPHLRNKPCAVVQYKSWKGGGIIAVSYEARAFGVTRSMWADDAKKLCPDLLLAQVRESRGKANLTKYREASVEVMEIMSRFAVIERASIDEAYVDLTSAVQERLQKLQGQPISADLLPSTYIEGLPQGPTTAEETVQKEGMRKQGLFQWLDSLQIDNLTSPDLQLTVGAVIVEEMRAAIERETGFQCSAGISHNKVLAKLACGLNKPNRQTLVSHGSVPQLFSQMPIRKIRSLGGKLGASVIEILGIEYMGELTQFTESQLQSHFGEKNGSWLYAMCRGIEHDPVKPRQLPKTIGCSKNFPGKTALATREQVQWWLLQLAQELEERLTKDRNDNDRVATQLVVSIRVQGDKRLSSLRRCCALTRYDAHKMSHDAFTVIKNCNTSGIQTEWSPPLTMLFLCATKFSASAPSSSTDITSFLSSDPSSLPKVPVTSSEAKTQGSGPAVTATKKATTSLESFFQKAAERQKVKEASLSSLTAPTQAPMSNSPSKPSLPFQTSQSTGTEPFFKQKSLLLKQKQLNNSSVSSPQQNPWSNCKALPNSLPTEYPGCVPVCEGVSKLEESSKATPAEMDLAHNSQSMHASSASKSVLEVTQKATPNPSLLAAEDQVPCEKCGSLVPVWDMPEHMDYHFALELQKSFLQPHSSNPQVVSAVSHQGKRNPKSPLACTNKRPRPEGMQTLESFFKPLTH
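Fluorescent replication assay: 50 nM final substrate added after a 15 min room-temperature compound preincubation with 10 nM enzyme. Signal taken at 0 min and again at 10 min.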
Pol kappa inh: qHTS for Inhibitors of Polymerase Kappa; actives 0.53% (n = 400,000); DNA polymerase kappa (Homo sapiens), Q9UBT6; Potency, µM (series often up to 107 µM), for the others: top-dose activity, negative = inhibition, actives largely listed as inhibitors; purified Pol kappa, fluorescent DNA synthesis assay, 10 min; further: potency means the concentration at half of the fitted maximal effect; on the % scale 0 is the no-effect control and ±100 the full control effect
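Pol kappa 10 nM + cpd, 15 min RT; start w/ substrate 50 nM final; fluorescence kinetic read, 0 and 10 min. Neg ctrl: buffer, no enzyme.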
PI5P4Ka inh: qHTS for Inhibitors of phosphatidylinositol 5-phosphate 4-kinase (PI5P4K). AID 652105, 2013. Phosphatidylinositol 5-phosphate 4-kinase type-2 alpha (Homo sapiens), P48426. actives 1.2% (n = 330,000). PI5P4Kalpha enzyme, ADP-Glo luminescence, 60 min; stronger effect = lower value. max response, %; active means max response of -50% or lower; inconclusive means between -30% and -50%; inactive means -30% or higher; further: value at the top dose of about 77 µM; on the % scale 0 is the no-effect control and ±100 the full control effect
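qHTS, 1536-well: enzyme/substrate mix, compound by pin tool, 5 microM ATP final; RT 60 min; ADP-Glo reagents 1 (45 min) then 2 (30 min); luminescence.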
* marks the source's active call; other numbers are inactive results; ? = inconclusive; . = no result given; ! = a repeat was not active; [ ] = remark or other dose. Unless noted, the call rests on the fitted dose curve; in most records, active means well fitted inhibition curve with a large enough effect; inconclusive means small, poorly fitted or top-dose-only effect, or another doubt; inactive means no such curve, though single readings can be large or run the other way.

SMILES | POLI inh | Pol beta inh | PI4K2A block | Pol eta inh | Pol kappa inh | PI5P4Ka inh
CN(C)S(=O)(=O)c1ccc(C(=O)OCC(=O)c2csc(N3CCCCC3)n2)cc1 | ? | . | -7 | 79µM* | -37% | -28
COc1cc(/C=N/NC(=O)c2sc(N)c(C#N)c2C)cc(Br)c1O | ? | -14% | -2 | ? | -24% | -73*
COc1ccc(OC)c(N=Nc2c(O)c3ccccc3[nH]c2=O)c1 | ? | . | -21 | 40µM* | -26% | -11
Cc1c(NC(=O)c2ccc(N3CCCC3)c([N+](=O)[O-])c2)cccc1-c1nc2ccccc2s1 | 79µM* | 2% | 0 | 7% | 1% | .
O=C(OCC1(COC(=O)c2cccnc2)CCCC(COC(=O)c2cccnc2)(COC(=O)c2cccnc2)C1O)c1cccnc1 | . | . | -2 | . | . | .
Cc1ccc(C(=O)CSc2nc(-c3ccccc3)nc3c2CCCC3)cc1 | -6% | 14% | -5 | -8% | -5% | .
O=S(=O)(NCCc1nnc2ccc(SCc3c(F)cccc3Cl)nn12)c1ccccc1 | 1% | 55% | 1 | -17% | ? | .
CSCCC(C(=O)OC1CCOC1=O)N1C(=O)c2ccccc2C1=O (stereo not drawn) | ? | -22% | -3 | 35µM* | ? | -27
O=C(O[C@@H]1Cc2c(O)cc(O)cc2OC1c1ccc(O)c(O)c1)c1cc(O)c(O)c(O)c1 (stereo partly drawn) | . | . | . | . | 0.18µM* | .
CN(C(=O)c1cc2c(=O)n3ccccc3nc2n1C)C1CCCCC1 | 17% | 0% | -5 | -9% | -1% | 0
CCCOC(=O)c1c(NC(=O)C2C3C=CC(C3)C2C(=O)O)sc2c1CCC(C)C2 (stereo not drawn) | ? | -11% | 1 | ? | -3% | -59*
Cc1ccc(S(=O)(=O)c2cc3c(=O)n4ccccc4nc3n(Cc3ccco3)c2=N)cc1C | ? | 8.9µM* | -2 | -25% | -4% | -21
NC(=O)c1ccsc1NC(=O)COC(=O)c1cc(=O)[nH]c2ccccc12 | ? | . | 5 | 40µM* | -16% | 3
C=CS(=O)(=O)c1sc(Cl)c(N2CCOCC2)c1[N+](=O)[O-] | ? | -29% | 2 | ? | -31% | -105*
Cc1ccccc1CNC(=O)C1CCCN(c2nnc(C)c3c(C)n(-c4ccccc4)nc23)C1 (stereo not drawn) | 2% | ? | 4 | ? | -11% | 14
O=C(CC1CCCCC1)N1CCCC(c2nc(-c3ccc(S(=O)(=O)N4CCCC4)cc3)no2)C1 (stereo not drawn) | ? | 35µM* | 2 | ? | -6%[60.1 µM] | .
O=C(NC1CCCC1)c1ccc2nc[nH]c2c1 | -7% | -1% | 11 | -13% | -4% | 0
CCOc1ccc(NC(=S)NNC(=S)Nc2cccc(C(F)(F)F)c2)cc1 | ? | 17% | -1 | -13% | 0% | -18
COc1ccc(/C=C2\SC(=S)NC2=O)cc1OS(=O)(=O)c1ccc(NC(C)=O)cc1 | ? | ? | -5 | ? | -15% | -88*
CN(C)[C@H]1C(=O)C(C(=O)NCN2CCCC2)=C(O)[C@]2(O)C(=O)C3=C(O)c4c(O)cccc4[C@](C)(O)[C@H]3C[C@H]12 | . | . | . | . | 3.8µM* | .
O=[N+]([O-])c1ccc(-c2ccc(/C=N/c3c(-c4ccco4)nc4ccccn34)o2)cc1 | -18% | 4% | -11 | -16% | -8% | .
COc1ccccc1/C=C/C=N/NC(=O)Cc1cccn1C | 50µM* | -13% | -7 | ? | -12% | ?
O=C(NCCc1ccccc1)c1ccc(Cn2c(=O)c3cccn3c3cccnc32)cc1 | 2% | 12% | 1 | -4% | -3% | .
C/C(=N\O)[C@@H](C)NCC(C)(C)CN[C@H](C)/C(C)=N/O | . | . | -1 | . | . | .
Cc1ccc2cc3cc(C(=O)NCc4ccco4)oc3nc2c1 | ? | 79µM* | -7 | ? | ? | -8
SMILES | POLI inh | Pol beta inh | PI4K2A block | Pol eta inh | Pol kappa inh | PI5P4Ka inh
COC(=O)/C=C1\S/C(=N/N=C/c2ccccc2)NC1=O | 17% | 16% | 0 | -8% | 9% | -1
COc1ccccc1CCn1cnc(-c2ccc(Br)cc2)c1C(C)C | . | . | 0 | . | . | 2
CC1(C(=O)NS(=O)(=O)c2ccccc2Cl)CCN1C(=O)C/C=C/c1ccccc1 (stereo not drawn) | . | . | -9 | . | . | -1
O=C1CC(=Nc2ccc([N+](=O)[O-])cc2)NN1c1c(Cl)cc(Cl)cc1Cl | . | . | 1 | 79µM* | . | ?
CCOc1cc(C(=O)N/N=C/C2CC=CCC2)cc(OCC)c1OCC (stereo not drawn) | 10% | 1% | 2 | -19% | 4% | 0
CCN(CC)CC(=O)OCC(=O)[C@@]1(O)CC[C@H]2[C@@H]3CCC4=CC(=O)CC[C@]4(C)[C@H]3[C@@H](O)C[C@@]21C | . | . | 1 | . | . | .
CC(=O)OC12CCCN(C1)/C(=C/c1ccc(Cl)cc1)C2 (stereo not drawn) | . | . | 5 | . | . | .
CC1CCN(C(=O)COC(=O)/C=C/c2ccc(Br)o2)CC1 | 18µM* | . | -3 | -12% | ? | -8
Cc1ccc(CSCC(Nc2ccc(C(=O)O)cc2[N+](=O)[O-])C(=O)O)cc1 (stereo not drawn) | 1% | 27% | 1 | -3% | -4%[60.1 µM] | .
COC(=O)C(NS(=O)(=O)CCl)C(C)C (stereo not drawn) | 30% | . | . | . | -8% | .
O=C1N/C(=N\S(=O)(=O)Cc2ccccc2)S/C1=C/c1cccc([N+](=O)[O-])c1 | ? | 0% | 5 | 50µM* | -7% | ?
c1coc(CSSCc2ccco2)c1 | ? | . | -24 | 20µM* | 8.9µM* | ?
O=C1c2c(O)cccc2Cc2cccc(O)c21 | 8% | . | 2 | -21% | 22µM*! | -3
COc1cccc(NC(=O)c2c(C(=O)Nc3ccccc3)sc3nc(C)cc(=O)n23)c1 | -3% | 31% | 0 | 7% | 14% | .
O=C(Nc1ccccc1F)Nc1cccc2ccc(O)cc12 | -17% | -10% | -10 | -1% | -4% | ?
CC(C)N1CCC1(C)C(=O)Nc1cccc(C#N)c1 (stereo not drawn) | . | . | 6 | . | . | 0
Cc1cc(C)c(NC(=O)CSc2nc3c([nH]c4ccccc43)c(=O)n2C)c(C)c1 | 29% | 19% | -1 | -2% | -1%[60.1 µM] | .
OC(c1ccccc1)(c1ccccc1)C1CCN(CCCOc2ccc(Br)cc2)CC1 | . | . | 1 | . | . | .
Cc1ccc(N=Nc2c(=O)[nH]n3c(=O)cc(C)[nH]c23)cc1 | ? | 0.89µM* | -7 | -1% | -24% | ?
